Measured values taken from PMC5540273 (PLoS ONE, 2017).

Legend:
Conditions in all cases: concentration: 1 μM, replicates: in singlicate; n = 1
[1] = system: T1, BIKE
T1 construct: gene BMP2K

[2] = system: BLK
[3] = system: BMPR1A
[4] = system: BMPR1B
[5] = system: BMPR2
[6] = system: BMX
[7] = system: BRAF
[8] = system: T2, BRK
T2 construct: gene PTK6

[9] = system: BRSK1
[10] = system: BRSK2
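Further: KINOMEscan kinase panel screen.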

Compound	%Inh [1] [%]	%Inh [2] [%]	%Inh [3] [%]	%Inh [4] [%]	%Inh [5] [%]	%Inh [6] [%]	%Inh [7] [%]	%Inh [8] [%]	%Inh [9] [%]	%Inh [10] [%]
CS(=O)(=O)CCNCc1nc(-c2ccc3ncnc(Nc4ccc5c(cnn5Cc5ccccc5)c4)c3c2)cs1.Cl.Cl [GW569716]	0	38	0	0	16	2	0	17	0	0
O=C1NC(=O)C(c2ccc(Cl)cc2)=C1Nc1ccc(O)cc1 [SB-340867]	4	0	0	0	0	21	0	0	0	0
Cc1ccc(NC(=O)Nc2ccc(Cl)cc2)cc1-c1ccc(C(=O)Nc2ccncc2)cc1 [GSK1398472]	18	21	0	0	0	15	43	30	0	0
Fc1ccc(-c2nn3cccc(F)c3c2-c2ccncc2)cc1 [GW475620]	34	20	24	0	0	8	29	11	0	0
Cc1ccccc1-c1cc(-c2c[nH]nc2-c2ccccn2)ccn1 [GW680061]	2	32	0	0	7	1	6	18	0	0
